PubChem BioAssay AID1671202 (University of Kansas High Throughput Screening Laboratory, 2021)
Several values for one entry are separate records, joined by “and”; a condition that tells them apart may be missing. Equal entries are not always repeated. Hit rate of the full screen: of about 190,000 compounds, about 6,900 (3.6%) were called active. Cut-off read from the data, not from the text of the source: active = inhibition above about 50%; inactive = the rest. The full list was thinned out, with actives kept by preference.

target: Huntingtin (Homo sapiens) (UniProt P42858); assay: mutant huntingtin-calmodulin interaction inhibitors – biochemical, AlphaScreen, primary screen (AID 1671202); conditions: AlphaScreen His-mHTT/GST-CaM binding, luminescence; at 15 µM, hits give high values;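 note: 0% = both proteins with DMSO and 100% = one protein alone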
Sequence (P42858 whole entry, looked up, stated change not applied): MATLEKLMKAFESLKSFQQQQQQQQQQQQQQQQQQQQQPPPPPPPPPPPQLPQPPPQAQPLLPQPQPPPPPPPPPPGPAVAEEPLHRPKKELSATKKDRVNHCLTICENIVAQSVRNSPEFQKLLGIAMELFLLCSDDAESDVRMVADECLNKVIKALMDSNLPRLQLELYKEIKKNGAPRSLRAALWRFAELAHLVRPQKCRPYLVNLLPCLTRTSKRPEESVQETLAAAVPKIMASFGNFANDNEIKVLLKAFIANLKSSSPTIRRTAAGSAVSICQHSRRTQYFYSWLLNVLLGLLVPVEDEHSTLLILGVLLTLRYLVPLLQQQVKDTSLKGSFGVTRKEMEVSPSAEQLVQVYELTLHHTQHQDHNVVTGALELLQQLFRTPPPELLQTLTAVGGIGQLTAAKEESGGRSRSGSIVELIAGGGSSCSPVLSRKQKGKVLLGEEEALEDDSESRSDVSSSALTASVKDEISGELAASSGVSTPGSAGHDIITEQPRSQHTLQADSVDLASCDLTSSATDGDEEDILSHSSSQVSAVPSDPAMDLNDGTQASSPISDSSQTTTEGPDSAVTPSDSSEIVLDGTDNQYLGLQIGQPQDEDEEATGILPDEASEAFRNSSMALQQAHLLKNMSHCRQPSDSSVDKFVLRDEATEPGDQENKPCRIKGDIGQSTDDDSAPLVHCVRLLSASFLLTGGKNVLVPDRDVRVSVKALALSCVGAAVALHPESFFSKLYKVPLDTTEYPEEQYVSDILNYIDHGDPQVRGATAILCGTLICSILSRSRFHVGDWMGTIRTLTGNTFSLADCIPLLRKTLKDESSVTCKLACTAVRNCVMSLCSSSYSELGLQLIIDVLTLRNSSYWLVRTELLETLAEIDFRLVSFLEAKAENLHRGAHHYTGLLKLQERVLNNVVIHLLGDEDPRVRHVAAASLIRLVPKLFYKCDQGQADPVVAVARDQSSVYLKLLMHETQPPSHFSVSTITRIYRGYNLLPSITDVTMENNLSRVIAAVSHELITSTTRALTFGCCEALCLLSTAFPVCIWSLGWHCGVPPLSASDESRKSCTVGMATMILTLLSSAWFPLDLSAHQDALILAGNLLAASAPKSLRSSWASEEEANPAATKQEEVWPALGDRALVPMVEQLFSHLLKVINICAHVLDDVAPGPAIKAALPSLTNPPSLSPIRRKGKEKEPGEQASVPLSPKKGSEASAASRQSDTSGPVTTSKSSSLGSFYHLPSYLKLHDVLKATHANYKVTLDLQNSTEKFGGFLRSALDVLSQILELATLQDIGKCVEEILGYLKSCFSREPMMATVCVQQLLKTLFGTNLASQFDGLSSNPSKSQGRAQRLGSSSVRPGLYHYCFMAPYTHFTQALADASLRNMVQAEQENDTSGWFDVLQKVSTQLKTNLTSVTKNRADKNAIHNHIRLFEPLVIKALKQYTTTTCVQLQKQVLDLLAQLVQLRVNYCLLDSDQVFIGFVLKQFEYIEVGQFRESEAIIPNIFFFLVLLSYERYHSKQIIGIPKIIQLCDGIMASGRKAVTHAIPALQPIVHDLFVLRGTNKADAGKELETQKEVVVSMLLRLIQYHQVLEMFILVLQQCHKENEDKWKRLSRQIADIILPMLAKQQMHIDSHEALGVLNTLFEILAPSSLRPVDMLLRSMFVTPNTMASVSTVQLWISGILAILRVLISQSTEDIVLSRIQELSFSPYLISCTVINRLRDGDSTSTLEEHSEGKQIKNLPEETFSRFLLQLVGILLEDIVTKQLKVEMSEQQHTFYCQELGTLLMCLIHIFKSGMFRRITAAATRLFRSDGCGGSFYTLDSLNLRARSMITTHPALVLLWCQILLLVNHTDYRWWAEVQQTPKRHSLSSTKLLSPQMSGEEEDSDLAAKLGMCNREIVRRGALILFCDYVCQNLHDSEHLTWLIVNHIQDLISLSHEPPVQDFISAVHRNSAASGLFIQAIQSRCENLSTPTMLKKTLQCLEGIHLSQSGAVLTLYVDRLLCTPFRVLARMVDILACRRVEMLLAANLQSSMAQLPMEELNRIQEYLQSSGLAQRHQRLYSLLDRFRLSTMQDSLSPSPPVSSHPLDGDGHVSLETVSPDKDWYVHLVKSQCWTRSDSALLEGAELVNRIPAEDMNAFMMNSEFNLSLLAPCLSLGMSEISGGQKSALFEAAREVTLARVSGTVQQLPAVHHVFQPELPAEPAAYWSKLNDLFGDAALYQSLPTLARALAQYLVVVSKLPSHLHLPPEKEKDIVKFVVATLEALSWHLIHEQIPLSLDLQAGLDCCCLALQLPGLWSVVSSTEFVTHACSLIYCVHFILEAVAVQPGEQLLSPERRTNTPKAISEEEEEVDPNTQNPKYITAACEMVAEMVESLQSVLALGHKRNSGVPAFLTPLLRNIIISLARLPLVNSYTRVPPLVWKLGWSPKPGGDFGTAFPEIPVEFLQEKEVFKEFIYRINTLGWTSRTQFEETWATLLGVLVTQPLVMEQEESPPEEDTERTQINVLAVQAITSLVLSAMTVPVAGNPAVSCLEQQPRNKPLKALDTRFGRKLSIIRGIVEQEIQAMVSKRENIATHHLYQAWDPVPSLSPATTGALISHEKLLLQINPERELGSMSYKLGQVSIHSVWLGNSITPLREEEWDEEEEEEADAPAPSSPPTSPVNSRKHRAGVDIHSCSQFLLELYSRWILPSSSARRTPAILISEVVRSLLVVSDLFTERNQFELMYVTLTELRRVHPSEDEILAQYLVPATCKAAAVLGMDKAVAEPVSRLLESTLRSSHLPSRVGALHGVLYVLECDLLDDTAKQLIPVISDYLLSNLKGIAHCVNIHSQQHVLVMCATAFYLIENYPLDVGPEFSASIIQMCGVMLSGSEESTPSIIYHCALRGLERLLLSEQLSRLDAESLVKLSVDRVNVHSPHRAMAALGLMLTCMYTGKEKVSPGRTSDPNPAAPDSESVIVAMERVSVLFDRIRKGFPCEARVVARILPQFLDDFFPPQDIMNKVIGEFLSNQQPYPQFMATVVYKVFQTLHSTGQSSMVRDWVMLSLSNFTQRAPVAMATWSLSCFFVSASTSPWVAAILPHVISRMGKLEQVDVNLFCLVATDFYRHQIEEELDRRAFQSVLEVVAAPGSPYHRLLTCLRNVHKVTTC

| Compound | inhibition |
| --- | --- |
| C=CCN(CC=C)S(=O)(=O)c1ccc(C(=O)Nc2c(C(N)=O)oc3ccccc23)cc1 | 15.2% (inactive) |
| COc1ccc(NC(=O)CN2C(=O)C(c3ccccc3)=NC23CCCCCC3)cc1OC | -0.13% (inactive) |
| O=C(CCc1ccccc1)N1N=C(c2cccc([N+](=O)[O-])c2)CC1(O)C(F)(F)F (stereo unspecified) | 26% (inactive) |
| Clc1ccc2[nH]c3c(c2c1)CCCC3NCCOc1ccccc1 (stereo unspecified) | 100% (active) |
| O=C1c2ccccc2-c2onc3c(N4CCCC4)ccc1c23 | 64% (active) |
| Cn1nc(COc2ccc(F)cc2)c2c1CCN(C(=O)Nc1ccc(F)cc1F)C2 | -2.73% (inactive) |
| N#Cc1ccc(C2Oc3ccccc3C3CC(c4ccccc4)=NN32)cc1 (stereo unspecified) | 14% (inactive) and 1.44% (inactive) |
| c1ccc2c(c1)CCN2c1nc(N2CCOCC2)c2n[nH]nc2n1 | 83.5% (active) |
| CC1(C)c2ccccc2N(CCO)C12C=Cc1cc([N+](=O)[O-])ccc1O2 (stereo unspecified) | 62% (active) |
| COc1ccc(-n2nc3cc(C)c(NC(=O)c4ccccc4F)cc3n2)cc1 | -3.4% (inactive) |
| O[C@H]1CN(Cc2cccs2)[C@@H](c2ccc(Cl)cc2)C[C@@H]1n1cc(C2CC2)nn1 | 98.3% (active) |
| COc1ccc(-c2nc(SCC(=O)Nc3ccc(OC(F)(F)F)cc3)[nH]c(=O)c2C#N)cc1 | 14% (inactive) |
| Cc1ccc(C2=NC3(CCCCC3)N(CC(=O)Nc3cccc(C)c3)C2=O)cc1 | 0.12% (inactive) |
| O=C(Nc1ccc(F)cc1)c1cc(S(=O)(=O)NCCc2ccc(Cl)cc2)ccc1F | 61% (active) |
| Cc1nnc2ccc(S(=O)(=O)N(Cc3ccccc3)c3ccc(F)cc3)cn12 | -2.4% (inactive) |
| Cc1ccc(N2CC(C(=O)N(C)C(C)C)CC2=O)cc1 (stereo unspecified) | -4.2% (inactive) |
| COc1ccc(-c2cc3nc4c(c(=O)n3[nH]2)CCN(C(=O)c2ccccc2C)C4)cc1 | 65.3% (active) |
| COc1ccc2nc(SCC(=O)NCc3cccs3)[nH]c2c1 | -2% (inactive) |
| COc1cccc(C(=O)Nc2c3c(nn2-c2ccc(Cl)cc2)CSC3)c1 | 41% (inactive) |
| COc1ccc(S(=O)(=O)N=C2C=C(Br)C(=O)c3ccccc32)cc1 | 31% (inactive) |
| CC(C)C1N=C2c3ccccc3N=C(SCC(=O)c3ccc(O)c(O)c3)N2C1=O (stereo unspecified) | 20% (inactive) |
| CCC(Sc1nnnn1-c1ccccc1)C(=O)Nc1nnc(C(C)C)s1 (stereo unspecified) | 6.4% (inactive) |

| Compound | inhibition |
| --- | --- |
| CCCN1C(=O)COc2ccc(-c3noc(-c4ccccc4C(F)(F)F)n3)cc21 | -2.1% (inactive) |
| O=C1CCCC2=C1C(c1cccc([N+](=O)[O-])c1)C1C(=O)c3ccccc3C1=N2 (stereo unspecified) | 10% (inactive) |
| COc1ccc(C(CC(=O)N2CCN(c3ccccc3)CC2)c2c(O)cc(OC)cc2OC)cc1 (stereo unspecified) | 34.4% (inactive) |
| COc1ccccc1NC(=O)Cn1nnc(-c2ccccc2F)n1 | -2.8% (inactive) |
| COc1cc(CN2CCc3nc(N4CCCC4)ncc3C2)cc(OC)c1OC | 11.5% (inactive) |
| COc1ccccc1NC(=O)Nc1nc(CC(=O)N2CCc3ccccc32)cs1 | 14.7% (inactive) |
| CCCCN(CC)C(=O)c1c[nH]c2ccc(S(=O)(=O)Nc3ccccc3F)cc2c1=O | 14% (inactive) |
| CC(NC(=O)C1CCN(c2nccn3nc(-c4ccccc4)cc23)CC1)c1ccc(F)cc1 (stereo unspecified) | -3.07% (inactive) |
| Cc1cc(C)nc(Nc2nc(CC(=O)Nc3nc(-c4ccco4)cs3)cs2)n1 | 83.2% (active) |
| CC(C)NC(=O)c1cn(-c2ccc(F)cc2)nn1 | 3.4% (inactive) |
| CC(C)(C)C(O)CCNC(=O)c1cccc(F)c1 (stereo unspecified) | -16.4% (inactive) |
| CC(C)C1C(=O)N(Cc2cn(CCC3OCCO3)nn2)CCS(=O)(=O)N1Cc1ccc(-c2ccccc2C(F)(F)F)cc1 (stereo unspecified) | 43.5% (inactive) |
| Nc1ncnc(NCc2cccc(Cl)c2)c1[N+](=O)[O-] | 3% (inactive) |
| Cn1cccc1C(=O)N1CC2CC1CC2NS(=O)(=O)c1cccs1 (stereo unspecified) | 14.1% (inactive) |
| CCCc1ccc(OCC(O)CN2CCN(C(=O)OCC)CC2)cc1 (stereo unspecified) | 24.7% (inactive) |
| O=S(=O)(c1ccccc1)c1cccs1 | -6.17% (inactive) |
| COc1cccc2cc(-c3nc(-c4ccc5c(c4)OCO5)cs3)c(=O)oc12 | -9% (inactive) |
| Cc1cccc2c(C(=O)N3CCOCC3)cc(-c3ccccc3)nc12 | 26.2% (inactive) |
| CCC(CC)C(=O)N1CCc2c(c(-c3nnc(-c4ccccc4Cl)o3)nn2C)C1 | 6.42% (inactive) |
| CC(C)N(c1snnc1N)C(C)C | -2.94% (inactive) |
| Brc1ccc(CNC23CN4CN(CN(C4)C2)C3)cc1 | 2% (inactive) |
| O=C(Nc1ccc(C(F)(F)F)cc1)N1CCc2[nH]cnc2C1c1ccncc1 (stereo unspecified) | 11.1% (inactive) |

| Compound | inhibition |
| --- | --- |
| Fc1ccc(C2CC(c3ccc(Br)cc3)Nc3ncnn32)cc1 (stereo unspecified) | 7% (inactive) |
| Cn1c(/C=C/c2ccc(Cl)cc2)nc2ccccc21 | -18.9% (inactive) |
| CC(C)CCNC(=O)C1CC(=O)N(CCc2c[nH]c3ccc(Cl)cc23)C1 (stereo unspecified) | 25.8% (inactive) |
| COc1cccc(N2CCN(C(=O)c3ccc(Cl)cc3Cl)C(C)C2=O)c1 (stereo unspecified) | 3.4% (inactive) |
| CC(=O)Nc1ccc(NC(=O)c2ccc(N(C)C)cc2)cc1 | 5.9% (inactive) |
| Cn1nc(COc2ccccc2)c2c1CCN(C(=O)Nc1ccc(F)cc1F)C2 | 22.3% (inactive) |
| N#CC1=C(N)C(C#N)(C#N)C(c2ccc(C3C4CCCC=C4C(C#N)=C(N)C3(C#N)C#N)cc2)C2CCCC=C12 (stereo unspecified) | 81.2% (active) |
| O[C@H]1C[C@H](c2ccc(Cl)cc2)N(Cc2cccs2)C[C@@H]1n1cc(C2CC2)nn1 | 100% (active) |
| NC(=O)c1ccc2[nH]c3c(c2c1)CCCC3 | 12.3% (inactive) |
| CC(=O)c1cccc(NC(=O)/C(=C\c2ccc3c(c2)OCO3)NC(=O)c2ccccc2Cl)c1 | 7% (inactive) |
| CC1(C)c2ccccc2N2CC(=O)NC21/C=C/c1cccc(Br)c1 (stereo unspecified) | 100% (active) |
| NS(=O)(=O)c1ccc(C(=O)NCCOc2ccc(-c3ccccn3)nn2)cc1 | 100% (active) |
| O=C(O)c1ccccc1-c1ccccc1C(=O)Nc1cccc2cccnc12 | 8.7% (inactive) |
| CCc1nc2c(NC(=O)Nc3cccc(C)c3)cccn2n1 | -3.6% (inactive) |
| CC(C)Nc1nc(-c2ccccc2O)nc2ccccc12 | -13.2% (inactive) |
| CCN(CCCNC(=O)C1CC(=O)N(C2CCCCCCC2)C1)c1cccc(C)c1 (stereo unspecified) | 53% (active) |
| CCOC(=O)c1sc(NC(=O)CN2C(=O)c3ccccc3C2=O)c(SC#N)c1C | 0.3% (inactive) |
| O=C(Nc1ccccc1F)C1CC(=O)N(CCc2c[nH]c3ccc(F)cc23)C1 (stereo unspecified) | 9.18% (inactive) |
| Nc1nc(SCC(=O)N2CCCCC2)nc2sc3c(c12)CCCC3 | 35% (inactive) |
| O=c1[nH]c(SCc2ccccc2)nnc1-c1ccccc1 | -3% (inactive) |
| Cn1c(=O)c2c(-c3ccccc3)n(-c3cccc([N+](=O)[O-])c3)cc2n(C)c1=O | 38% (inactive) |
| O=S(=O)(Nc1ccc(F)cc1)c1cccnc1Nc1ccc(Cl)cc1 | -23.3% (inactive) |
